In all, about 2,300 compounds went through this assay and about 1,400 (61%) were called active. Inconclusive results (about 7%) are left out. How the calls were made is not given here. So high a share suggests a set chosen from earlier hits. A selection follows. Entries with a potency or affinity are not part of this list.

The target of the assay is FAD-linked sulfhydryl oxidase ALR (Homo sapiens) (UniProt P55789). The experiment in a line: inhibitors of human ALR sulfhydryl oxidase, dose response, biochemical, H2O2 detection, luminescence, cherry-pick (AID 493248). As to conditions: purified ALR, DTT oxidation, H2O2 HRP-luminol luminescence; at 10 µM (top of the series).
Sequence of FAD-linked sulfhydryl oxidase ALR (Homo sapiens) (P55789 whole entry, looked up): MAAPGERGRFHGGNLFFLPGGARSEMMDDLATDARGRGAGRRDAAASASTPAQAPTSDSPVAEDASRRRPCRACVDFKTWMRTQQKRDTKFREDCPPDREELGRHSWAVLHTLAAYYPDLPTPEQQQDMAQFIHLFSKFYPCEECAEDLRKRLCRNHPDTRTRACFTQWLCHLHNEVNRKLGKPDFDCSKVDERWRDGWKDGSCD
On to `N=C1/C(=C\c2ccc(Br)o2)C(=O)N=C2SC(CC(=O)N3CCCCC3)=NN12`, for which the activity change, negative = inhibition is -18.4%. For `CSc1ccc(/C=C2\C(=N)N3N=C(CC(=O)N4CCCCC4)SC3=NC2=O)cc1` the value was -54.4%. In the case of `CCc1ccc(CCC(=O)Nc2ccc(Cl)cc2)o1` it was -22.5%; in that of `CC(C)C(=O)NN(C(=O)C(C)C)c1nc2ccccc2s1`, -76%; in that of `Cn1c(-c2sccc2OCc2ccccc2)n[nH]c1=S`, -40.7%.

With `Cc1nc(-c2ccccc2)sc1-c1n[nH]c(=S)n1C`, the activity change, negative = inhibition is -47.5%. Turning to `COc1cc(CNc2cc(C)ccc2C)cc(OC)c1OC`, the activity change, negative = inhibition is -55.5%. For `Cc1ccc2cc3cc(C(=O)NCCCN4CCCC4=O)oc3nc2c1`, the activity change, negative = inhibition is -55.2%. For `Cc1nc(C)c(-c2csc(Nc3cccnc3)n2)s1` the value was -15.7%; for `Cc1nc(C)c(-c2csc(Nc3ccc(O)cc3C)n2)s1`, -3.91%. For `COc1cc(N)c(Cc2nccc3cc(OC)c(OC)cc23)cc1OC` the value was 5.91%. For `COc1cc(Sc2ccc(C)cc2)c(OC)cc1N` the value was -74.8%. For `CC(/C=N/n1c(-c2ccc(C)cc2)n[nH]c1=S)=C\c1ccco1`, the activity change, negative = inhibition was -40.8%. For `Cc1cccc(/C=N/Nc2nncc3ccccc23)c1` the value was -4.32%; for `CN1C(=O)CC(NNC(=O)c2ccc(Cl)cc2)C1=O` (stereo unspecified), -47.1%. In the case of `O=C(N/N=C1/CCSC1)c1cc(Br)ccc1O` it was -17.6%; in that of `O=c1[nH]nc(CNc2ccc(O)cc2)c2ccccc12`, -103%. In the case of `COc1ccc(NCCc2ccccn2)cc1` it was 86.3%; in that of `COc1ccc(Nc2ccccc2N)cc1`, 221%; in that of `S=c1[nH]cc(-c2ccccc2)n1-c1ccccc1Cl`, -24.1%. On to `Nc1ccccc1C(=O)NNc1c2ccccc2nc2ccccc12`, for which the activity change, negative = inhibition is -69.6%. For `C/C(=N\NC(=O)c1ccccc1O)C1C(=O)c2ccccc2C1=O` the value was -23.9%. In the case of `CC(=O)Nc1ccc(NCN2C(=O)C3C4CCC(C4)C3C2=O)cc1` (stereo unspecified) it was -86.6%; in that of `CCc1cc2c3c(c1)C(C)CC(C)(C)N3C(=O)/C2=C1\SC(=O)NC1=O` (stereo unspecified), -7.31%. In the case of `C/C(=N\Nc1ccccn1)c1cccs1` it was -11.5%; in that of `COc1ccc2c(c1)N(C)/C(=C/c1cccc[n+]1C)S2`, -53.1%; in that of `CCC(=O)Nc1cccc(-c2cnc3ccccc3n2)c1`, 3.89%. As to `CN1CCN(c2ccc(NC(=O)c3ccc(Cl)cc3)cn2)CC1`, the activity change, negative = inhibition was -19.7%.

On to `COc1cc(OC)cc(C(=O)N2CCC(N3CCN(c4ccccc4)CC3)CC2)c1`, for which the activity change, negative = inhibition was -61.4%.

In the case of `CC(=O)NN1C(=O)/C(=C\c2ccc(O)cc2)SC1=S`, the activity change, negative = inhibition is -79.9%. For the compound `O=C(C1CC1)N1CCN=C1SCc1ccc(Cl)cc1`, the activity change, negative = inhibition was -64.3%. For `O=C1c2ccccc2CSc2c(O)cccc21`, the activity change, negative = inhibition is -28.4%.

For `O=C(C1CC1)N1CCN=C1SCc1ccc(F)cc1`, the activity change, negative = inhibition was -51.5%. For `CC(=O)Nc1ccc(S(=O)(=O)NNc2ccc([N+](=O)[O-])cc2)cc1` the value was -103%; for `CN(C)/C=N/c1sc2c(c1C#N)CCC2`, 25.9%. Consider `COC(=O)c1ccc(NC(=O)c2ccc(C)cc2)o1`, for which the activity change, negative = inhibition is -4.94%. In the case of `CN(C)c1ccc(/C=N/NC(=O)c2cccc(N3CCCC3=O)c2)cc1` it was -16.6%; in that of `CC(=O)Nc1cccc(N2CCCC2=O)c1`, -18.2%. In the case of `CCc1c(C)sc(NC(=O)c2cc(C)no2)c1C#N`, the activity change, negative = inhibition was -63.3%.

Regarding `COC(=O)c1ccc2[nH]c3c(c2c1)CC(C)CC3` (stereo unspecified), the activity change, negative = inhibition was -6.7%. For `Cc1nc2ccc(S(=O)(=O)N(C)CC(=O)NCc3ccc(N(C)C)cc3)cc2s1` the value was -41.2%; for `CCN1C(=O)c2ccc(C(=O)Nc3ccc(O)cc3C)cc2C1=O`, -50.1%.

On to `CCn1c(CN(C)c2ccccc2)nc2ccccc21`, for which the activity change, negative = inhibition was -7.07%.

On to `CCn1c(-c2ccc(N)cc2)nc2ccccc21`, for which the activity change, negative = inhibition was -17.3%. For `CCN(Cc1nc2ccccc2n1C)c1ccccc1` the value was -11.5%; for `CN(Cc1nc2ccccc2n1C)c1ccccc1`, -32.4%.

For `O=C(Nc1ccc(O)cc1)c1cc2n(n1)C(C(F)(F)F)CC(c1ccco1)N2` (stereo unspecified), the activity change, negative = inhibition is -82.6%. For `c1ccc2c(-c3csc(-c4ccncc4)n3)c[nH]c2c1` the value was -10.2%; for `COc1cc(C=NNC(=O)c2ccc(NS(=O)(=O)c3cccs3)cc2)cc(Br)c1O`, 165%; for `CCCCCCC(=O)N/N=C/c1ccco1`, -28.6%. In the case of `COc1nc(-c2ccccc2Cl)ccc1C#N` it was -32.6%.

Regarding `Cc1ccc2cn[nH]c2c1N`, the activity change, negative = inhibition was -36.2%. `O=S(=O)(Nc1ccccc1O)c1ccc(Cl)nc1`: the activity change, negative = inhibition was -36.8%.

With `COc1ccc(N2C(=O)CC(NNc3ncc(Cl)cc3Cl)C2=O)cc1` (stereo unspecified), the activity change, negative = inhibition was -50.3%.

With `CC1=NN(C(=O)c2ccc(Br)cc2)C(O)(c2ccccc2)C1` (stereo unspecified), the activity change, negative = inhibition amounted to 286%. In the case of `O=C(NCc1ccc2c(c1)OCO2)C1CC(=O)N(c2ccc(O)cc2)C1` (stereo unspecified) it was -108%; in that of `Cc1noc(C)c1S(=O)(=O)N(CC(=O)NCc1ccc2c(c1)OCO2)c1ccc(C(C)C)cc1`, 1.03%; in that of `O=c1[nH]n(-c2ccc(Cl)cc2)c2ncccc12`, 291%. For `O=C(CCCC(=O)c1ccccc1)Nc1ccc(O)cc1` the value was 182%; for `S=c1[nH]nc(Cc2noc3ccccc23)n1-c1ccc(Cl)cc1`, -49.3%; for `COc1ccc(OC)c(/C(C)=N/Nc2ccc(C(=O)O)cc2)c1`, -31.7%.

Source of the values: PubChem BioAssay AID493248 (Broad Institute, 2011).
